Compound activity as filed in PubChem.
In the library only some 17% were active in any assay of this set; here they are far more common.
TDP1 cell noCPT – qHTS for Inhibitors of human tyrosyl-DNA phosphodiesterase 1 (TDP1): qHTS in cells in absence of CPT; Potency, µM (titrated, usually from 46.2 µM), without a hit: top-dose activity change, negative = growth inhibition, hits mostly inhibitors; DT40 Tdp1-/- hTDP1 cells, no CPT, ATP luminescence, 48 h; AID 686978, 2013; hit rate 15% among 420,000; note: % is set by controls: 0 for no effect and ±100 for the full control effect; nearly all actives have a fitted effect of over 55% in size
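No-CPT arm: Tdp1-/-;hTDP1 DT40 cells (400/well) plus compounds, incubated ≥48 hr at 37 °C. Readout CellTiter-Glo luminescence.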
ATXN viability – Viability Counterscreen for Primary qHTS for Inhibitors of ATXN expression; Potency, µM (series often up to 56.7 µM), usual class: cytotoxic; hit rate 0.49% among 400,000; S2 cells (HEK-293 line with an ATXN2-luciferase reporter) viability, CellTiter-Fluor protease fluorescence, 24 h; note: nearly all actives have a fitted effect of over 40% in size
ATXN2 expr inh – Primary qHTS for Inhibitors of ATXN expression | HEK-293 ATXN2-luciferase reporter, luminescence, 24 h | Potency, µM (titrated, usually from 57 µM), without a hit: top-dose activity change, negative = inhibition, hits mostly inhibitors | hit rate 0.72% among 360,000 | AID 1745845, 2022; note: % is set by controls: 0 for no effect and ±100 for the full control effect; nearly all actives have a fitted effect of over 55% in size
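qHTS (up to 57 uM final) was run with 24 h compound exposure of reporter cells at 37 °C. Each well was multiplexed: SteadyGlo luminescence measured ATXN2-luciferase expression after a fluorogenic Gly-Phe-AFC viability readout (25 uM final).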
DT40 TDP1 CPT – qHTS for Inhibitors of human tyrosyl-DNA phosphodiesterase 1 (TDP1): qHTS in cells in presence of CPT; chicken DT40 Tdp1-/-;hTDP1 cells + 20 nM CPT, ATP luminescence, 48 h; AID 686979, 2013; hit rate 12% among 420,000; Potency, µM (doses to about 46.2 µM), without a hit: at the top dose activity change, negative = growth inhibition, actives largely listed as inhibitors; note: % is set by controls: 0 for no effect and ±100 for the full control effect; nearly all actives have a fitted effect of over 55% in size
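Chicken DT40 Tdp1-/- cells stably complemented with human TDP1 were seeded at 400 cells/well in medium containing 20 nM camptothecin, exposed to pin-transferred compounds, and grown at 37 °C for at least 48 hr. Viability was read as ATP luminescence.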
HepG2 viability – qHTS for Inhibitors of TGF-b: Cytotox Counterscreen | HepG2 CAGA-GFP viability, ATP luminescence, 18 h | Potency, µM (doses to about 46.1 µM), inactives show at the highest dose activity change, negative = cytotoxicity, actives largely listed as cytotoxic | hit rate 0.76% among 410,000 | AID 588856, 2011
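HepG2 CAGA-GFP cells (1000/well, DMEM with 1% FBS) received compound, then TGF-beta at 500 pg/mL final, and were incubated 18 hours at 37 degrees C. Viability was read by CellTiter-Glo luminescence. Media-only wells were set as complete cell-killing and DMSO as no toxicity.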
TGFb SMAD3 inh – qHTS for Inhibitors of TGF-b | Potency, µM (highest dose often 46.1 µM), without a hit: top-dose activity, negative = inhibition, hits mostly inhibitors | HepG2 CAGA-GFP TGF-b/SMAD3 reporter, GFP fluorescence, 18 h; TGF-beta stimulated, 500 pg/mL final | hit rate 1.2% among 410,000; note: % is set by controls: 0 for no effect and ±100 for the full control effect; nearly all actives have a fitted effect of over 65% in size
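Smad-responsive CAGA-GFP expression was quantified in HEPG2 cells exposed to compounds and 500 pg/mL final TGF-beta for 18 h at 37 degrees C; unstimulated wells defined full inhibition.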
* = called active by the depositor; i = inactive; u = inconclusive; x = no result shown; [ ] = remark or other dose. Calls come from the whole dose curve; as a rule, active = well fitted curve in the direction sought with a large enough effect; inconclusive = small, poorly fitted or top-dose-only effect, or another doubt; inactive = no such curve, though single readings can be large; an effect the other way counts as inactive or inconclusive. Potency is the fitted concentration of half-maximal effect.

SMILES	TDP1 cell noCPT	ATXN viability	ATXN2 expr inh	DT40 TDP1 CPT	HepG2 viability	TGFb SMAD3 inh
COc1ccc(-c2nc(SCC(=O)NCc3ccccc3Cl)n[nH]2)cc1	7.31µM*	x	x	5.8µM*	-18.4%	0.0%
O=C1Nc2ccccc2C(=O)C1(Cl)Cc1ccccc1 (configuration not stated)	5.17µM*	u	-11.6%	6.51µM*	5.3%	4.7%
Cc1ccc(Cl)cc1N1CCN(C(=O)c2ccc3c(Cl)c4c(nc3c2)CCCC4)CC1	u	i	-3.6%	u	-9.2%	u
CCC(=O)N1CCCc2cc(S(=O)(=O)N3CCC(C(=O)Nc4ccccc4CC)CC3)ccc21	u	i	0.0%	25.9µM*	-1.2%	-10.0%
COc1ccc(/C=C/C(=O)NCc2ccc(F)cc2)cc1S(=O)(=O)N1CCOCC1	-22.2%	i	5.3%	-2.4%	13.1%	-5.4%
Cc1cccc(N(CC(=O)NCCSCc2cccc(Cl)c2)S(=O)(=O)c2ccccc2)c1C	20.6µM*	i	0.0%	u	-25.9%	-19.0%
CC(OC(=O)c1ccc(S(C)(=O)=O)c([N+](=O)[O-])c1)C(=O)NC1C2CC3CC(C2)CC1C3 (configuration not stated)	x	3.16µM*	u	x	-100.8%	3.16µM*
Cc1ccc(Cn2nc(C)c(NC(=O)c3noc4c3CCCCC4)c2C)cc1	u	i	-5.0%	-29.7%	-10.1%	-24.5%
CC(NC(=O)Nc1nnc(C(F)(F)F)s1)(C(F)(F)F)C(F)(F)F	5.17µM*	u	u	4.11µM*	-43.4%	u
O=C(CSC1=Nc2ccccc2C2=NC(CC(=O)NC3CCCCC3)C(=O)N12)Nc1ccc(F)cc1 (configuration not stated)	-94.2%	x	x	u	4.3%	-11.7%
Cc1ccc(C(=O)Nc2sc(C)c(C)c2C(=O)c2ccccc2)cc1	u	i	5.4%	16.4µM*	-0.7%	-5.6%
c1ccc(-c2ccc(N3CC4(CCNCC4)C3)cc2)cc1	2.59µM*	x	x	4.11µM*	x	x
CC(C)(C)OC(=O)N1CCC(c2c(C(=O)NC3CCCCC3)cnn2-c2cccc(Cl)c2)CC1	u	x	x	u	4.0%	17.8µM*
O=C(Nc1ccc(N2CCN(C(=O)c3cccs3)CC2)cc1)c1ccc(F)cc1	23.1µM*	i	-13.7%	-25.3%	-9.1%	-0.8%
CC(=O)Nc1ccc(C=NN=C2c3ccccc3-c3ccccc32)cc1	u	u	u	25.9µM*	-16.8%	u
COc1ccc(C(CNC(=O)COc2ccc(F)cc2Cl)N2CCOCC2)cc1 (configuration not stated)	u	i	-4.7%	u	1.5%	19.8%
Cc1ccc(CN(c2ccc(C(=O)Nc3cccnc3)cc2)S(C)(=O)=O)cc1	-19.8%	i	-15.1%	-16.1%	-0.9%	1.0%
Cn1c(CN2CCCCC2)nc2cc(NC(=O)c3ccc(F)cc3)ccc21	-0.8%	i	4.2%	-28.3%	-6.8%	-14.9%
Cc1cc(Oc2nc3c(C)cccn3c(=O)c2/C=C(\C#N)S(=O)(=O)c2ccccc2)ccc1Cl	u	x	u	13µM*	1.3%	0.0%
COc1ccccc1C(=O)Nc1ccnn1C1CCN(Cc2cn(C)c3ccccc23)CC1	u	u	x	u	-42.2%	11.2µM*
Cc1ccc(C(=O)COC(=O)CCC(=O)Nc2ccc(Oc3ccccc3)cc2)cc1	u	i	13.6%	u	-58.3%	-22.2%
Cc1ccc(S(=O)(=O)N2CC3(O)CN(C(=O)OC(C)C)N(C(=O)OC(C)C)CC3(OC(=O)NC3CCCC3)C2)cc1 (configuration not stated)	23.1µM*	u	2.9%	u	2.6%	6.2%
CCOC(=O)C(=O)N=Nc1c(O)n(C)c2ccccc12	17.9%	i	x	-6.3%	10.4%	-5.1%
